Holding throughout (assay type): functional
The target in assay [1] is Solute carrier family 2, facilitated glucose transporter member 1 (Homo sapiens) (UniProt P11166). Description: ST_JUDE_LEISH: Cytotoxicity at 2uM final concentration against transgenic Leishmania Mexicana promastigotes LmGLUT1 that are glucose transport deficient and complemented with the human glucose transporter GLUT1. Activity is measured by DNA content using SYBR green in vitro.

Assay [2] deals with Hexose transporter 1 (Plasmodium falciparum) (UniProt O97467). The assay can be described thus: ST_JUDE_LEISH: Cytotoxicity at 2uM final concentration against transgenic Leishmania Mexicana promastigotes LmPfHT that are glucose transport deficient and complemented with the Plasmodium falciparum hexose transporter. Activity is measured by DNA content using SYBR green in vitro.

Assay [3] deals with Glucose transporter (Leishmania mexicana) (UniProt O61059). The assay can be described thus: ST_JUDE_LEISH: Cytotoxicity at 2uM final concentration against transgenic Leishmania Mexicana promastigotes LmGT2 that are glucose transport deficient and complemented with the L. Mexicana glucose transporter 2. Activity is measured by DNA content using SYBR green in vitro.

Sequence of Solute carrier family 2, facilitated glucose transporter member 1 (Homo sapiens) (P11166 whole entry): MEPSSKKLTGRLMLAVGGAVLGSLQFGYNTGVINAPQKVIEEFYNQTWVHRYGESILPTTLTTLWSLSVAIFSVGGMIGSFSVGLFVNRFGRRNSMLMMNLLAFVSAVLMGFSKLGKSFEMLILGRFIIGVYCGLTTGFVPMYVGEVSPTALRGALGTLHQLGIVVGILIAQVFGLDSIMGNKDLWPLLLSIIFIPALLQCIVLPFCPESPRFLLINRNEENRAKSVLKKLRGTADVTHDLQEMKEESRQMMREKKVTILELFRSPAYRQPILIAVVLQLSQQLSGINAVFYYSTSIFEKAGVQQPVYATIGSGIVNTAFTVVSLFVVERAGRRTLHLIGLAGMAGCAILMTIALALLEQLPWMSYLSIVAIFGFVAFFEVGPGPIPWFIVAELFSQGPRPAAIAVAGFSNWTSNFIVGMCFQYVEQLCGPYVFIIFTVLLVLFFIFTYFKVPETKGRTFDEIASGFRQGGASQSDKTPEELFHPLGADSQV

On to `COC(=O)[C@@H](NC(=O)[C@H](Cc1ccc(OC)c(OC)c1)Nc1ccc(C#N)c2ccccc12)c1ccc(O)cc1`, for which the figures for the inhibition in assay [1], in assay [2] and in assay [3] were 10.1%, 16.6% and 6.41%, respectively.

Turning to `O=C(/C=C/c1ccc(C(F)(F)F)cc1)NCCCCCN1CCCN(C(=O)Nc2ccc(Cl)c(C(F)(F)F)c2)CC1`, the figures for the inhibition in assay [1], in assay [2] and in assay [3] were -0.16%, 0.4% and 0.66%, respectively.

In the case of `COc1ccc2nccc([C@@H](O)CN3CCC(NC(=O)c4cc5c(Cl)cc(Cl)cc5[nH]4)CC3)c2c1`, the inhibition in assay [1] turned out to be 5.68%; in assay [2], 7.48%; in assay [3], 0.08%.

As to `C[C@@H](N/C(=N\c1ccc(-c2ccccc2)cc1)Nc1ccc(C#N)cc1O)c1ccc(Br)cc1`, the inhibition is 2.33% in assay [1], 2.45% in assay [2] and 2.66% in assay [3].

As for `N=C(N)Nc1nc(-c2cccc(NC(=O)NCC(c3ccccc3)c3ccccc3)c2)cs1`, the inhibition in assay [1] was found to be 0.2%; in assay [2], 2.14%; in assay [3], 0.5%.

In the case of `Cc1ccccc1C1CCN(C2CCC(NC(=O)/C=C/c3cc(F)ccc3F)CC2)CC1` (stereo not drawn), the inhibition was found to be 1.51% in assay [1], 2.73% in assay [2] and 3.64% in assay [3].

The term inhibition denotes the drop in the measured response relative to a control, in per cent.

The values are drawn from ChEMBL document CHEMBL3433997, “St. Jude Leishmania screening dataset” (2016).
